# Test results taken from PMC7862700, “An all-to-all approach to the identification of sequence-specific readers for epigenetic DNA modifications on cytosine”.
# What was measured:
# Assay in all cases: DAPPL (digital affinity profiling via proximity ligation, sequencing); 10 mM Tris-HCl pH 7.5, 50 mM NaCl, 1 mM DTT, 4% glycerol, room temperature, 30 min; GST-TFs on glutathione beads, 16-mer random dsDNA library, 0.1% formaldehyde crosslink after washing; high values mean tight binding
# FLI1 = molecular target: T1, FLI1 (Homo sapiens, UniProt Q01543 1-452); settings: protein: recombinant; tags: N-terminal GST; dsDNA, one strand shown
# T1 sequence: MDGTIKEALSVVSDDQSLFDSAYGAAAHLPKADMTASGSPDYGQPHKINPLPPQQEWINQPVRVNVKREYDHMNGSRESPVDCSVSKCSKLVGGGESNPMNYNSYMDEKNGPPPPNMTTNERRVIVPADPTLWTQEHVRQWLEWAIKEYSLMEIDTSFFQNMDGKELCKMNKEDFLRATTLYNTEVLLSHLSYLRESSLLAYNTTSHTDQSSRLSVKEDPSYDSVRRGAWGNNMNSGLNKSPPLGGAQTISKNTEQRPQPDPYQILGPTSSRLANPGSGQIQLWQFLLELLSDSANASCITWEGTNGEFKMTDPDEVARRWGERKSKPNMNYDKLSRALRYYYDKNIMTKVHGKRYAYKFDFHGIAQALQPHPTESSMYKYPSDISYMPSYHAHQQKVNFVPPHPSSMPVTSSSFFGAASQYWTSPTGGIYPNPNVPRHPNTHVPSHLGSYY
# How it was run: (§1)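 GST fusions of human transcription factors were expressed in yeast and captured with glutathione beads. Once given DNA barcodes and pooled alongside a tag-only sample, they were incubated for 30 min at room temperature with 200 nmole of a random double-stranded 16-mer DNA library in Tris/NaCl/DTT/glycerol buffer, then washed, crosslinked (0.1% formaldehyde), proximity-ligated, PCR-amplified and sequenced on an Illumina NextSeq500. The binding signal of each hexamer is its read frequency for a factor divided by its frequency for the tag-only sample.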
# ELK1 = molecular target: T2, ELK1 (Homo sapiens, UniProt P19419 1-428); settings: protein: recombinant; tags: N-terminal GST; dsDNA, one strand shown
# T2 sequence: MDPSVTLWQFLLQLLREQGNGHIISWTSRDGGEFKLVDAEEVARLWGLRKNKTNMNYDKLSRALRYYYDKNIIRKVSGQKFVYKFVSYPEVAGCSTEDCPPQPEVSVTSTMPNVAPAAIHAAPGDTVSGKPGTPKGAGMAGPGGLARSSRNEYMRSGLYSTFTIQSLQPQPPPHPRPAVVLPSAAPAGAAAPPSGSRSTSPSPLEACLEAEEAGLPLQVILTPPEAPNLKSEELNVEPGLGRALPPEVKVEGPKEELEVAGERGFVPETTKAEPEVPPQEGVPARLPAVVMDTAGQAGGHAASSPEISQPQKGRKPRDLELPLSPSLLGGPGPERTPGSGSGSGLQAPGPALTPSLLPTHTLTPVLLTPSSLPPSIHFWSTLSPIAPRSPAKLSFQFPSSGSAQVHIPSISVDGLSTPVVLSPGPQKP
# How it was run: as §1
# GABPA = molecular target: T3, GABPA (Homo sapiens, UniProt Q06546 1-454); settings: protein: recombinant; tags: N-terminal GST; dsDNA, one strand shown
# T3 sequence: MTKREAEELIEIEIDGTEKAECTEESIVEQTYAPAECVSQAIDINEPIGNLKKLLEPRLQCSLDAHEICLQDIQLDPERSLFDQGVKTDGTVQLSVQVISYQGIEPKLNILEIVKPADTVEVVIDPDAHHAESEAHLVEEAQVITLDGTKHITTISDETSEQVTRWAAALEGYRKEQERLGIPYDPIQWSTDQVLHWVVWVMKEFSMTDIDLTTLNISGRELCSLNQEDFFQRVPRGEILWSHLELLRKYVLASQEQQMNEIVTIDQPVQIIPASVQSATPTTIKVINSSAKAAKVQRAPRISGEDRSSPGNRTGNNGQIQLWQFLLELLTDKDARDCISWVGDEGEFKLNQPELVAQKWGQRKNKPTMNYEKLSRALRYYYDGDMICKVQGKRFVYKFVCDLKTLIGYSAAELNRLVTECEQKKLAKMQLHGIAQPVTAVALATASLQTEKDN
# How it was run: as §1
# ERG = molecular target: T4, ERG (Homo sapiens, UniProt P11308 1-479); settings: protein: recombinant; tags: N-terminal GST; dsDNA, one strand shown
# T4 sequence: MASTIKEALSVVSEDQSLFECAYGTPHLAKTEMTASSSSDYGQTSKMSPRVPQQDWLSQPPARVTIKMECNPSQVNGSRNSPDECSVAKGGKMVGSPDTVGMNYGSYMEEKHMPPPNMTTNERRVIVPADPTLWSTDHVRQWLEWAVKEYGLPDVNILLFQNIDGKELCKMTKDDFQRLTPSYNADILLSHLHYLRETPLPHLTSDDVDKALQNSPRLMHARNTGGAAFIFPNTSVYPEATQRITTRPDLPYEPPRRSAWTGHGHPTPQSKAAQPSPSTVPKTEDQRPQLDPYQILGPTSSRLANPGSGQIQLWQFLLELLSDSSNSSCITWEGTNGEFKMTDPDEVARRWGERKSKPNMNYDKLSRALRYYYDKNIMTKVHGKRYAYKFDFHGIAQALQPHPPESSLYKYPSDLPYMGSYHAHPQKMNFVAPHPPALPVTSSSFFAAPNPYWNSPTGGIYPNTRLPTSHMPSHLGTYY
# How it was run: as §1
# ELF1 = ELF1 (Homo sapiens, UniProt P32519 1-619); settings: protein: recombinant; tags: N-terminal GST; dsDNA, one strand shown
# Chain of ELF1 (P32519 whole entry): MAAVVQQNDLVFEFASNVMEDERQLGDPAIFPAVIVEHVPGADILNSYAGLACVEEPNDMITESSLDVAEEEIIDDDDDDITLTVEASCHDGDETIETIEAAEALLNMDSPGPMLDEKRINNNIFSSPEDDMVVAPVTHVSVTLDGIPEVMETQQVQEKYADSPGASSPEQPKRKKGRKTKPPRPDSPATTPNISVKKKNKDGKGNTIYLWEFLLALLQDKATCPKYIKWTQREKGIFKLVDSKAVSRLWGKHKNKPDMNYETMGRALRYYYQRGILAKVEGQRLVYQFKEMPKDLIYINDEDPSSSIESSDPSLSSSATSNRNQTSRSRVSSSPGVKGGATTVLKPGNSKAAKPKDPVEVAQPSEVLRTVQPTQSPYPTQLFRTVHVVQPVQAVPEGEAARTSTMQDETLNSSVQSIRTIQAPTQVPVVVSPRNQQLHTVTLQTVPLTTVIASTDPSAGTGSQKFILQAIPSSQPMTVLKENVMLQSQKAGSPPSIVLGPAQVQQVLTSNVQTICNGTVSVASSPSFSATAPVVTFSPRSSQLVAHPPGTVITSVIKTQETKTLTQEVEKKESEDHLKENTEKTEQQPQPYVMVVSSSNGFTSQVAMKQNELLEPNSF
# How it was run: as §1
# EHF = molecular target: T5, EHF (Homo sapiens, UniProt Q9NZC4 1-300); settings: protein: recombinant; tags: N-terminal GST; dsDNA, one strand shown
# T5 sequence: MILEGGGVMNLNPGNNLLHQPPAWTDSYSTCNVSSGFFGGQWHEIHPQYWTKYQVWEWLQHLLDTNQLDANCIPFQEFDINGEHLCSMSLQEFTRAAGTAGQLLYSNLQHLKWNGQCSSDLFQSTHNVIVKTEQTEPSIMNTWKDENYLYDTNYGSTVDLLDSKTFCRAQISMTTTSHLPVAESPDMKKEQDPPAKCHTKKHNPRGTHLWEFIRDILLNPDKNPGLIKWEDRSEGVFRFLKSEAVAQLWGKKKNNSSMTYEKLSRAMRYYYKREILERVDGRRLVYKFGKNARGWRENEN
# How it was run: as §1
# SPI1 = SPI1 (Homo sapiens, UniProt P17947 1-270); settings: protein: recombinant; tags: N-terminal GST; dsDNA, one strand shown
# How it was run: as §1
# SPIB = SPIB (Homo sapiens, UniProt Q01892 1-262); settings: protein: recombinant; tags: N-terminal GST; dsDNA, one strand shown
# Chain of SPIB (Q01892 whole entry): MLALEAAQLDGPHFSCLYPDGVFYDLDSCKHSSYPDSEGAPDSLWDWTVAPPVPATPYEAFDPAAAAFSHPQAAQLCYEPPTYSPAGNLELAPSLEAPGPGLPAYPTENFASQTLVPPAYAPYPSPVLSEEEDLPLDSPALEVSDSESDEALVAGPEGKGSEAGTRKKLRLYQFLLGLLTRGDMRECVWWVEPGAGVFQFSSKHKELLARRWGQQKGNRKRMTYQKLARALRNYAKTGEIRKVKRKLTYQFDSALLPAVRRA
# How it was run: as §1
# ELK3 = molecular target: T6, ELK3 (Homo sapiens, UniProt P41970 1-407); settings: protein: recombinant; tags: N-terminal GST; dsDNA, one strand shown
# T6 sequence: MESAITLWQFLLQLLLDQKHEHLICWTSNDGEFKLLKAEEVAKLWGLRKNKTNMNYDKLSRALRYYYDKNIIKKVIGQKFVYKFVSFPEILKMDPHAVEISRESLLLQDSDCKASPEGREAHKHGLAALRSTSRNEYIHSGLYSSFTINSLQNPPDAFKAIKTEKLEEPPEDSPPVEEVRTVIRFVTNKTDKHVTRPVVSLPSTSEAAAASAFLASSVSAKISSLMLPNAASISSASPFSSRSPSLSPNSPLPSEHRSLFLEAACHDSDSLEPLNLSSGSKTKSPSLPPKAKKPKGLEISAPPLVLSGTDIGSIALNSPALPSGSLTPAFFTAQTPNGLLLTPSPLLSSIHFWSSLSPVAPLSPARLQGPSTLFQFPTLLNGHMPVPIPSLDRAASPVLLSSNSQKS
# How it was run: as §1
# ETV5 = ETV5 (Homo sapiens, UniProt P41161 1-510); settings: protein: recombinant; tags: N-terminal GST; dsDNA, one strand shown
# Chain of ETV5 (P41161 whole entry): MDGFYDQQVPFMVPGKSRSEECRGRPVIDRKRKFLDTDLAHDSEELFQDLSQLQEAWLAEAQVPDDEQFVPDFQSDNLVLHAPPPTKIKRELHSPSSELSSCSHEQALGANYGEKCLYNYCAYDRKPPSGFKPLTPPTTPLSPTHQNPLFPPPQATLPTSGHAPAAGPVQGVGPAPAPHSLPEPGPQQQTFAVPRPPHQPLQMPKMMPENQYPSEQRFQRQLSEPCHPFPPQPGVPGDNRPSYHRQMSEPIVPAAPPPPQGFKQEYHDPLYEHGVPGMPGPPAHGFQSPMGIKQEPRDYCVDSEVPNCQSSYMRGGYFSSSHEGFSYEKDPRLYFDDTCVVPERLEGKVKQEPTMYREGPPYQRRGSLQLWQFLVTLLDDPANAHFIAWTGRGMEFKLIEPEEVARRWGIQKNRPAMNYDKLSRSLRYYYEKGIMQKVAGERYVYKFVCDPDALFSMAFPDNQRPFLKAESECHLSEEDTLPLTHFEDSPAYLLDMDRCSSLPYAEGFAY
# How it was run: as §1
# HSF1 = HSF1 (Homo sapiens, UniProt Q00613 1-529); settings: protein: recombinant; tags: N-terminal GST; chain copies: 3; dsDNA, one strand shown
# Chain of HSF1 (Q00613 whole entry): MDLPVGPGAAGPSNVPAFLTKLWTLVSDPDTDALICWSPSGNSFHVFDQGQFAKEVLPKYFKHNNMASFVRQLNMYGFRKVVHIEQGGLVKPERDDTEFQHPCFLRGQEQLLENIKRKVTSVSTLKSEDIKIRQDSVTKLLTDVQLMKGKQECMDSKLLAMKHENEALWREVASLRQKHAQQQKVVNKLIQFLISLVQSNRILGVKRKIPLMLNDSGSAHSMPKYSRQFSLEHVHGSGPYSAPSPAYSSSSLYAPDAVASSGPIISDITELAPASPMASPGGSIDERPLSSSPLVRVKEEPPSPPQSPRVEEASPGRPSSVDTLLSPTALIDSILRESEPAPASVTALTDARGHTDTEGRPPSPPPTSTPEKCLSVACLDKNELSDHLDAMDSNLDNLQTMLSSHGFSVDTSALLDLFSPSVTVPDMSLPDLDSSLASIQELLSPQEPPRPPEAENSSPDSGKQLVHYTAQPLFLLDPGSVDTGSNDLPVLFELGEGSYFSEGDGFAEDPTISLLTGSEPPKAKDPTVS
# How it was run: as §1
# SPIC = molecular target: T7, SPIC (Homo sapiens, UniProt Q8N5J4 1-248); settings: protein: recombinant; tags: N-terminal GST; dsDNA, one strand shown
# T7 sequence: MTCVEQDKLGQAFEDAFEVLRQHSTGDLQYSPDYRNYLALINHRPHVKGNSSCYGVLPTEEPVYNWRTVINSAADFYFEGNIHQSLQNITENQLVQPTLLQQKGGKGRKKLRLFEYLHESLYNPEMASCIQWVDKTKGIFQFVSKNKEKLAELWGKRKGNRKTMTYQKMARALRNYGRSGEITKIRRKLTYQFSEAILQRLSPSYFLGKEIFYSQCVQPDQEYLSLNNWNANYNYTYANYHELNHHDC
# How it was run: as §1
# ELF4 = ELF4 (Homo sapiens, UniProt Q99607 1-663); settings: protein: recombinant; tags: N-terminal GST; dsDNA, one strand shown
# Chain of ELF4 (Q99607 whole entry): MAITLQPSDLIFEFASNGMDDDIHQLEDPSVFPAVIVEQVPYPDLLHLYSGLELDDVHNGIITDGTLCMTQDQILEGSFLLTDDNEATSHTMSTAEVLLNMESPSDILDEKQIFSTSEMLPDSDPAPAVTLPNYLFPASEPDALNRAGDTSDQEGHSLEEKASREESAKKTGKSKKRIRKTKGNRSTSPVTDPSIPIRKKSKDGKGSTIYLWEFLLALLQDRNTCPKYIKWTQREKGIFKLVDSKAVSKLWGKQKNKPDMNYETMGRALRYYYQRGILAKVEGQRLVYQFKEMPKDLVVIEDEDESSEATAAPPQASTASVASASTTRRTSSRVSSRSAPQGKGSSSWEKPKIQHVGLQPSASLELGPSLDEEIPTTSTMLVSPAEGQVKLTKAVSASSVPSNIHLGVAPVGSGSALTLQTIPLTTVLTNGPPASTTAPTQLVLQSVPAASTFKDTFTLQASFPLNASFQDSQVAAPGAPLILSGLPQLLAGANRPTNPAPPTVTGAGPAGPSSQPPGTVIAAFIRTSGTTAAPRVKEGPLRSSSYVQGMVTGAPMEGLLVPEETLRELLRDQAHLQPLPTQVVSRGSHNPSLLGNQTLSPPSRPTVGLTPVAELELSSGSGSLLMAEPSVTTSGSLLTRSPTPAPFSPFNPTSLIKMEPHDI
# How it was run: as §1
# ELK4 = molecular target: T8, ELK4 (Homo sapiens, UniProt P28324-2 1-405); settings: protein: recombinant; tags: N-terminal GST; dsDNA, one strand shown
# T8 sequence: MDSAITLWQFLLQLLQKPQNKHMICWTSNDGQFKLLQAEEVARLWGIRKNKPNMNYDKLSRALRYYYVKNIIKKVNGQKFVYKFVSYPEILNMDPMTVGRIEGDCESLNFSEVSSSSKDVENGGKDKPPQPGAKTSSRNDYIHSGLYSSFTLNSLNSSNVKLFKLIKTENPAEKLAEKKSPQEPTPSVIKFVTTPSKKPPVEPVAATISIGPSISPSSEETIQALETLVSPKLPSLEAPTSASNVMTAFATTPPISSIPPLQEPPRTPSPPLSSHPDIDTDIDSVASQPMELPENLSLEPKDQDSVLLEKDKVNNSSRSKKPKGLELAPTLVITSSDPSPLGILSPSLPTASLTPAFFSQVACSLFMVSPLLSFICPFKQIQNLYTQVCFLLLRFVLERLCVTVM
# How it was run: as §1
# ETV2 = molecular target: T9, ETV2 (Homo sapiens, UniProt O00321 1-342); settings: protein: recombinant; tags: N-terminal GST; dsDNA, one strand shown
# T9 sequence: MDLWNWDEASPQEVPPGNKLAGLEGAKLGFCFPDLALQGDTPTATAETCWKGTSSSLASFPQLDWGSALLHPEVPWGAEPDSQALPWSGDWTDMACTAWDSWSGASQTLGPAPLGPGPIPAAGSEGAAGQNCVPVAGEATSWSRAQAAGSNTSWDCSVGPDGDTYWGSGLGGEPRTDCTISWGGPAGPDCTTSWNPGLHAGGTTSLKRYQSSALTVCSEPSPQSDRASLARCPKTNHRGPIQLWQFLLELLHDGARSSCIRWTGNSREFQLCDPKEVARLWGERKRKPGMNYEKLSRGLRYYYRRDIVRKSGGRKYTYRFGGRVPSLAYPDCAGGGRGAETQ
# How it was run: as §1
# ELF3 = molecular target: T10, ELF3 (Homo sapiens, UniProt P78545 1-371); settings: protein: recombinant; tags: N-terminal GST; dsDNA, one strand shown
# T10 sequence: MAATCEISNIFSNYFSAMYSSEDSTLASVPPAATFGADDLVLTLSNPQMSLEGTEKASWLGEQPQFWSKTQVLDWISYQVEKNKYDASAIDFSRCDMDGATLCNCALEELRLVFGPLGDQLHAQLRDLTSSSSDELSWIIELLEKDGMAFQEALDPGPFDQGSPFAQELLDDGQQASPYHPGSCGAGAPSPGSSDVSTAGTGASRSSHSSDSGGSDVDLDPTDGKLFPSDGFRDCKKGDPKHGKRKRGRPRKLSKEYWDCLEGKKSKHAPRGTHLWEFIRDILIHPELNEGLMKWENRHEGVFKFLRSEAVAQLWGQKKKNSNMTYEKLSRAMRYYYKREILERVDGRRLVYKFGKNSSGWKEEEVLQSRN
# How it was run: as §1
Sequence,binding signal (FLI1),binding signal (ELK1),binding signal (GABPA),binding signal (ERG),binding signal (ELF1),binding signal (EHF),binding signal (SPI1),binding signal (SPIB),binding signal (ELK3),binding signal (ETV5),binding signal (HSF1),binding signal (SPIC),binding signal (ELF4),binding signal (ELK4),binding signal (ETV2),binding signal (ELF3)
TGGGTT,"1.17 fold enrichment (6-mer frequency, TF over GST control)","1.11 fold enrichment (6-mer frequency, TF over GST control)","1.18 fold enrichment (6-mer frequency, TF over GST control)","1.1 fold enrichment (6-mer frequency, TF over GST control)","1.1 fold enrichment (6-mer frequency, TF over GST control)","1.18 fold enrichment (6-mer frequency, TF over GST control)","1.01 fold enrichment (6-mer frequency, TF over GST control)","1.02 fold enrichment (6-mer frequency, TF over GST control)","1.01 fold enrichment (6-mer frequency, TF over GST control)","1.06 fold enrichment (6-mer frequency, TF over GST control)","1.03 fold enrichment (6-mer frequency, TF over GST control)","1.07 fold enrichment (6-mer frequency, TF over GST control)","1.09 fold enrichment (6-mer frequency, TF over GST control)","1.03 fold enrichment (6-mer frequency, TF over GST control)","1.08 fold enrichment (6-mer frequency, TF over GST control)","1.11 fold enrichment (6-mer frequency, TF over GST control)"
AAAGGT,"1.1 fold enrichment (6-mer frequency, TF over GST control)","1.06 fold enrichment (6-mer frequency, TF over GST control)","1.1 fold enrichment (6-mer frequency, TF over GST control)",,"1.07 fold enrichment (6-mer frequency, TF over GST control)","1.06 fold enrichment (6-mer frequency, TF over GST control)","1.01 fold enrichment (6-mer frequency, TF over GST control)","1.02 fold enrichment (6-mer frequency, TF over GST control)","1.05 fold enrichment (6-mer frequency, TF over GST control)","1.05 fold enrichment (6-mer frequency, TF over GST control)","1.02 fold enrichment (6-mer frequency, TF over GST control)","1.09 fold enrichment (6-mer frequency, TF over GST control)","1.02 fold enrichment (6-mer frequency, TF over GST control)","1.05 fold enrichment (6-mer frequency, TF over GST control)","1.06 fold enrichment (6-mer frequency, TF over GST control)","1.17 fold enrichment (6-mer frequency, TF over GST control)"
